Source: PubChem
Sampled rows, rich in hits. Any-hit rate of the full collection: about 1.5%.
PI5P4K alpha inh: blocks human PI5P4K alpha kinase activity. P48426. PI5P4Kalpha enzyme, ADP-Glo luminescence, 60 min; active compounds read low. max response, %. 330,000 tested, 1.2% active. AID 652105; active means max response of -50% or lower; inconclusive means between -30% and -50%; inactive means -30% or higher; further: value at the top dose of about 77 µM
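Human PI5P4Kalpha with substrate in 0.038 M HEPES pH 7.4, 0.28 mM EGTA, 0.1% CHAPS, 5% DMSO; reaction started with 5 microM ATP (final), 60 min at room temperature. ADP formed read by ADP-Glo luminescence.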
KAT2A inh: blocks human GCN5L2 histone acetyltransferase | Q92830 | GCN5L2 HAT assay, ThioGlo1 CoA-SH fluorescence | Potency, µM (doses to about 58.9 µM), without a hit: at the top dose activity change, negative = inhibition, most hits filed as inhibitors | 390,000 tested, 0.21% active; further: potency means the concentration at half of the fitted maximal effect
Target sequence (Q92830 whole entry, looked up): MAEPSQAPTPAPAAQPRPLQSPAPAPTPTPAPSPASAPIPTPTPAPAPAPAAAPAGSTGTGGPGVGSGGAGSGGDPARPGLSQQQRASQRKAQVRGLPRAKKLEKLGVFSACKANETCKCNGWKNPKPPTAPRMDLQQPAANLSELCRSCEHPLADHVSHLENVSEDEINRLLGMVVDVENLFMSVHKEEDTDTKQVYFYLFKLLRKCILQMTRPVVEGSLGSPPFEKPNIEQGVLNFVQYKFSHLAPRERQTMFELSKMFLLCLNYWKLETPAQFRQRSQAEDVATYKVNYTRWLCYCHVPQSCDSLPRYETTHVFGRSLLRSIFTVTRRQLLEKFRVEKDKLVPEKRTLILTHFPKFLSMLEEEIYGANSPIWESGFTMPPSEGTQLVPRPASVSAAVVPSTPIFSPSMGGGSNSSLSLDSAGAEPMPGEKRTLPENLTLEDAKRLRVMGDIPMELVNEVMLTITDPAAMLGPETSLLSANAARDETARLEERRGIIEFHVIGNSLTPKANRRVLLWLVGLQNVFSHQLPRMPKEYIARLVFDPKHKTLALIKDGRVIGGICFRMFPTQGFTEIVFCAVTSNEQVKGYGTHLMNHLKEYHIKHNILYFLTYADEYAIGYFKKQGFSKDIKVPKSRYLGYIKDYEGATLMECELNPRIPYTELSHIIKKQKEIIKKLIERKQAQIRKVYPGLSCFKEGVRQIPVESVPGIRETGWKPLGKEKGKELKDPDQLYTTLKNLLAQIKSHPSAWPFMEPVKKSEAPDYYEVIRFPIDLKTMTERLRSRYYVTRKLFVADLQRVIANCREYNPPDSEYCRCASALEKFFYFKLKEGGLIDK
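ThioGlo1-coupled HAT assay: 20nM GCN5L2, 70uM acetyl-CoA, 75uM H3(1-25) peptide, pH 7.5. Fluorescence read at 340/540nm at start and after 20 min at room temperature.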
RECQ1 inh: inhibitors of human RECQ1 DNA helicase; P46063; 240,000 tested, 0.54% active; RECQ1 DNA unwinding, red fluorescence kinetic read; Potency, µM (top dose mostly 57.3 µM), without a hit: at the top dose activity, negative = inhibition, most hits filed as inhibitors; AID 2549;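 further: potency means the concentration at half of the fitted maximal effect; plate controls were vehicle for no effect and no enzyme for full effect; nearly all actives have a fitted effect of over 30% in size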
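RECQ1T1 50 nM; forked duplex (20 bp + 30-nt ss tails) 200 nM, ATP 2 mM final; pH 8.0, 2 mM MgCl2, 2.5 ug/ml poly(dI-dC); 15 min compound preincubation; discontinuous kinetic read over 2 h at RT.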
APEX1 inh: APE1 (human) endonuclease inhibition | P27695 | recombinant APE1, TAMRA/BHQ-2 abasic DNA cleavage fluorescence | Potency, µM (top dose mostly 65.8 µM), inactives show top-dose activity change, negative = inhibition, hits mostly inhibitors | 350,000 tested, 0.35% active | AID 2517;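 further: potency means the concentration at half of the fitted maximal effect; plate controls were vehicle for no effect and reference inhibitor for full effect; nearly all actives have a fitted effect of over 55% in size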
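APE1 at 0.75 nM final was preincubated with compound 15 min at room temperature, then 50 nM double-stranded THF abasic-site substrate (5'-TAMRA/3'-BHQ-2) was added. Fluorescence (ex 525/em 598 nm) was read kinetically; third-minus-first read gave activity.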
BLM inh: Bloom syndrome helicase (human) inhibition; P54132; recombinant BLM DNA unwinding, fluorescence dequenching; Potency, µM (highest dose often 56.1 µM), for the others: at the top dose activity change, negative = inhibition, hits mostly inhibitors; 350,000 tested, 0.2% active; AID 2528;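 further: potency means the concentration at half of the fitted maximal effect; plate controls were vehicle for no effect and no enzyme for full effect; nearly all actives have a fitted effect of over 35% in size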
FEN1 inhibitor: blocks human flap endonuclease 1; P39748; Recombinant FEN1 flap cleavage, fluorescence, 15 min; Potency, µM (top dose mostly 114 µM), for inactives: at the top dose activity change, negative = inhibition, most hits filed as inhibitors; 390,000 tested, 0.35% active; AID 588795; further: potency means the concentration at half of the fitted maximal effect; nearly all actives have a fitted effect of over 65% in size
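FEN1 at 10 nM, compound pretreatment for 15 min (room temperature), 50 nM final substrate to initiate; endpoint reads at 0 and 15 min; DMSO-only plates used as vehicle background.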
* marks the source's active call; other numbers are inactive results; i = inactive; ? = inconclusive; . = not tested or not shown; ! = not confirmed by another sample. Unless noted, the call rests on the fitted dose curve; in most records, active means well fitted curve in the direction sought with a large enough effect; inconclusive means small, poorly fitted or top-dose-only effect, or another doubt; inactive means no such curve, though single readings can be large; an effect the other way counts as inactive or inconclusive. Unless noted, on the % scale 0 is the no-effect control and ±100 the full control effect.

SMILES	PI5P4K alpha inh	KAT2A inh	RECQ1 inh	APEX1 inh	BLM inh	FEN1 inhibitor
Cc1ccc(Nc2n[nH]c(=S)s2)cc1C	-73.9*	.	.	.	.	.
O=C(O[C@H]1[C@H](Cc2ccccc2)NS(=O)(=O)[C@H]2CC3C=C[C@]12O3)c1ccc(Br)cc1	.	.	.	.	.	-14.3%
O=C1NN=C(CSc2n[nH]c(=S)s2)CS1	-55.4*	?	5.4%	0.5%	-2.2%	-2.9%
CCOC(=O)C1=C(C)N=c2sc(=Cc3cc(Cl)c(OCC(=O)O)c(Cl)c3)c(=O)n2C1c1cccc(OC)c1 (stereo not drawn)	-74.0*	.	.	.	.	.
COc1cc(N)ccc1Nc1c2ccccc2nc2ccccc12	-54.9*	.	.	.	.	.
CC(=O)N[C@@H](Cc1c[nH]c2ccccc12)C(=O)O	.	-3.9%	-9.0%	-0.2%	-7.9%	.
COC(=O)c1ccccc1NC(=O)COc1ccccc1C(=O)Nc1ccccc1	.	.	.	.	.	7.1%
Fc1ccc(-c2nc3ccccc3c3nc4ccccc4n23)cc1	-2.5	-6.0%	-2.7%	0.5%	-3.3%	4.6%
Fc1ccc(NC(=S)Nc2cccc3cnccc23)cc1	6.8	-0.1%	i	-7.6%	22.4µM*	-10.5%
O=C(CCN1C(=O)S/C(=C\c2ccc(Cl)cc2)C1=O)Nc1ccc(C(=O)O)cc1	0.8	?	.	?	-5.0%	?
Cc1ccc(-c2cc(C(=O)N3CCN(c4ncccn4)CC3)c3cc(Br)ccc3n2)o1	-72.6*	1.3%	22.9%	-6.3%	-11.3%	4.2%
O=C(O)c1cc(NN=Nc2cccc([N+](=O)[O-])c2)cc([N+](=O)[O-])c1	?	-6.2%	-3.3%	-2.4%	-5.8%	-14.0%
Cc1ccc(-c2nn(-c3ccccc3)cc2/C=C/C(=O)O)o1	1.2	-26.2%	8.2%	-1.1%	-7.1%	-0.6%
COc1cccc(C2(O)CC(C(F)(F)F)=NN2C(=O)c2ccccn2)c1 (stereo not drawn)	-0.8	25.1µM*	-14.0%	1.2%	-6.3%	-14.8%
O=C(O)c1cc2ccccc2c2cc(Br)ccc12	-3.8	-12.3%	-7.8%	0.2%	-1.2%	-9.6%
O=C(Nc1cccc(NC(=O)c2ccccc2[N+](=O)[O-])n1)c1ccccc1[N+](=O)[O-]	-55.3*	-0.5%	-6.5%	10.6%	-10.6%	8.9%
COc1ccc(-n2c(C)cc(/C=C3\SC(=S)NC3=O)c2C)cc1	?	1.2%	i	1.7%	-10.1%	-7.7%
CCCCCCCCCCCCCCCC(=O)N[C@@H](COP(=O)(O)O)C(=O)O	.	1.58µM*	?	-2.2%	-20.2%	.
CCOC(=O)C1=C(C)N(CCCCCC(=O)O)C(=O)NC1c1ccccc1OS(=O)(=O)c1ccc(C)cc1 (stereo not drawn)	-14.4	.	.	.	.	-21.7%
COc1ccc(CCn2c(=S)[nH]c(=O)c3[nH]cnc32)cc1OC	.	.	.	.	.	5.4%
COC(=O)[C@H](Cc1ccccc1)NC(=O)O[C@@H]1C(=O)c2ccc(OC)cc2O[C@H]1c1cccc(C(F)(F)F)c1	.	.	-1.3%	13.4%	-6.7%	.
COc1ccc(C(=O)Oc2ccc(C3NC(=O)c4c(sc5c4CCN(C)C5)N3)cc2OC)cc1 (stereo not drawn)	.	-8.7%	.	.	7.1%	-5.5%
CC(c1ccccc1)C1C(C#N)=C(N)SC(N)=C1C#N (stereo not drawn)	?	-5.7%	-4.2%	13.4%	-8.4%	6.1%
Cc1ccc(Cc2cnc(N3C(=N)SC(c4ccccc4)C3=O)s2)cc1 (stereo not drawn)	-72.7*	-4.9%	-16.8%	-11.5%	-5.9%	-15.9%
COc1ccc(-c2c3c([nH]c(=S)c2C#N)CCC3)cc1	-70.0*	?	-18.0%	5.1%	-15.1%	-1.6%
SMILES	PI5P4K alpha inh	KAT2A inh	RECQ1 inh	APEX1 inh	BLM inh	FEN1 inhibitor
O=C(/C=C/c1ccco1)NCC(=O)N/N=C/c1ccc([N+](=O)[O-])cc1	-60.5*	-22.1%	-10.9%	-7.9%	-13.1%	?
COC(=O)N/N=C/c1ccc(OC(=O)/C=C/c2ccco2)cc1	-50.6*	?	-15.8%	-11.1%	-14.9%	12.4%
Cc1ccc(C)n1/N=C1/NC(=O)CS1	-52.0*	1.7%	?	?	?	31.6µM*
O=C1/C(=C\c2ccc(O)c(O)c2)C(c2ccccc2)=NN1c1ccccc1	-74.6*	0.7%	?	?	?	-14.0%
CCNc1nc(NCC)n2c(SCC(=O)Nc3ccc(F)cc3)nnc2n1	-10.9	-4.5%	.	11.9µM*	.	0.2%
COc1ccc(/C=C/C(=O)Nc2ccc3nc(N4CCC(C)CC4)cc(C)c3c2)cc1OC	.	-15.6%	.	.	-5.0%	-7.4%
C#CCOCCOCCOCCNc1nc(N2CCN(C(=O)CCCCCCCCCCNC(=O)Cn3cc(C[C@@H](C)O)nn3)CC2)nc(N2CCN(C(=O)CCCCCCCCCCNC(=O)[C@@H]([C@H](C)CC)n3cc(CCCCCN)nn3)CC2)n1	?	-5.5%	.	?	.	?
COC(=O)c1cccc(-n2c(C)cc(/C=C3\SC(=O)NC3=O)c2C)c1	-2.2	.	.	.	.	.
CC(C)C(=O)NC(=S)Nc1sc2c(c1C(N)=O)CCCC2	-54.2*	-13.9%	-3.3%	2.1%	-13.9%	-7.2%
S=c1[nH]nc(Nc2cccc(Cl)c2)s1	-54.9*	22.4µM*	-1.8%	4.7%	3.8%	-7.2%
CC(=O)c1cccc(NC(=O)COc2ccccc2C(=O)Nc2ccccc2)c1	.	.	.	.	.	-34.3%
C=CC(=O)OCCOCCOC(=O)C=C	.	.	-3.3%	2.0%	.	.
CN(C)c1ccc(/C=C/c2nc3ccccc3s2)cc1	2.0	0.5%	-7.9%	0.2%	-5.4%	50.1µM*!
CCCCCCCCOc1ccccc1C(=O)Nc1ccc(C(=O)OCC[N+](C)(CC)CC)cc1	.	7.6%	.	.	13.0%	.
COc1cc(/C=C(\C#N)C(=O)Nc2ccc3c(c2)OCCO3)ccc1O	-55.8*	-4.3%	-8.7%	13.5%	-5.4%	-11.2%
O=C1C=C(NCCO)C(=O)c2cnccc21	.	.	-3.6%	?	?	.
COc1cc(-c2nn3c(-c4cc(-c5ccccc5)n[nH]4)nnc3s2)cc(OC)c1OC	.	.	.	.	.	-28.5%
Cc1cc(C)c(S(=O)(=O)/N=C2/C=C(SCC(=O)O)C(=O)c3ccccc32)cc1C	?	-29.0%	?	?	31.6µM*	10µM*
COc1ccc(Cl)cc1-c1n[nH]c(=S)o1	-74.9*	-15.9%	-11.0%	23.2%	0.3%	-4.1%
Cc1ccc(NC(=O)CSc2nnc(-c3cccc([S+](=O)([O-])N4CCCC4)c3)n2-c2ccccc2)cc1	.	.	.	48.5%	.	.
COC(=O)C(NS(N)(=O)=O)C(C)C (stereo not drawn)	.	.	i	0.9%	0.7%	13.8%
Nc1nc(=S)c2ncn([C@@H]3O[C@H](CO)[C@@H](O)[C@H]3O)c2[nH]1	-77.0*	-13.5%	.	18.8%	.	-3.7%
CC(C)C(C)(C#N)NC(=O)CSc1nc2scc(-c3ccco3)c2c(=O)n1-c1ccccc1 (stereo not drawn)	-11.3	-4.3%	20µM*	?	?	5.3%
O=C(Nc1nccs1)c1ccc(S(=O)(=O)N2CCOCC2)cc1	2.4	9.9%	-1.4%	8.9%	-1.9%	79.4µM*
O=C(COc1ccccc1C(=O)Nc1ccccc1)Nc1cccc(Cl)c1	.	.	.	.	.	4.5%
